# Assay outcomes: PubChem, National Center for Advancing Translational Sciences (NCATS)
# Only some compounds are listed: those with a hit (about 2.5% of all), similar ones and a draw of the others.
# POLH inh = qHTS for Inhibitors of Polymerase Eta | Potency, µM (doses to about 114 µM), inactives show at the top dose activity change, negative = inhibition, most hits filed as inhibitors | AID 588591, 2011 | hit rate 1.2% among 390,000 | recombinant Pol eta, fluorescent DNA replication assay | DNA polymerase eta (Homo sapiens), Q9Y253; note: % is set by controls: 0 for no effect and ±100 for the full control effect
#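 Pol eta at 10 nM preincubated with compounds 15 min at room temperature; reaction started with fluorescent substrate (50 nM final) and read kinetically at 0 and 10 min.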
# POLB inh = qHTS Assay for Inhibitors of DNA Polymerase Beta; Pol beta primer extension/strand displacement, fluorescence kinetic; Potency, µM (highest dose often 114 µM), inactives show at the top dose activity change, negative = inhibition, most hits filed as inhibitors; hit rate 1.3% among 340,000; note: % is set by controls: 0 for no effect and ±100 for the full control effect
#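 Curves were derived by four-parameter Hill fits of normalized qHTS data. The kinetic fluorescent primer-extension read was taken at 0 and 10 min after 50 nM substrate, following a 15 min room-temperature preincubation of 10 nM enzyme with compounds.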
# APE1 inh = qHTS Assay for Inhibitors of the Human Apurinic/apyrimidinic Endonuclease 1 (APE1) | hit rate 0.35% among 350,000 | recombinant APE1, TAMRA/BHQ-2 abasic DNA cleavage fluorescence | Potency, µM (highest dose often 65.8 µM), for the others: at the highest dose activity change, negative = inhibition, most hits filed as inhibitors;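 note: plate controls were vehicle for no effect and reference inhibitor for full effect; nearly all actives have a fitted effect of over 55% in size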
#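 Step 1: APE1 (0.75 nM) with compound, 15 min RT. Step 2: add 50 nM fluorophore/quencher THF duplex. Step 3: three fluorescence reads 60 s apart (525/598 nm); read 3 minus read 1 = reaction progress.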
# POLK inh = qHTS for Inhibitors of Polymerase Kappa | DNA polymerase kappa (Homo sapiens), Q9UBT6 | purified Pol kappa, fluorescent DNA synthesis assay, 10 min | Potency, µM (top dose mostly 107 µM), inactives show top-dose activity, negative = inhibition, actives largely listed as inhibitors | hit rate 0.53% among 400,000; note: % is set by controls: 0 for no effect and ±100 for the full control effect
#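 Kinetic fluorescence screen: compound preincubated 15 min RT with 10 nM enzyme; 50 nM substrate (final) initiates; reads at 0/10 min.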
# L3MBTL1 block = qHTS Assay for the Inhibitors of L3MBTL1; hit rate 0.66% among 230,000; Lethal(3)malignant brain tumor-like protein 1 (Homo sapiens), Q9Y468; Potency, µM (top dose mostly 57.1 µM), for the others: top-dose activity, negative = inhibition, most hits filed as inhibitors; AlphaScreen L3MBTL1–H3K9me1 peptide binding; note: % is set by controls: 0 for no effect and ±100 for the full control effect; nearly all actives have a fitted effect of over 60% in size
#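 AlphaScreen proximity signal between nickel-chelate acceptor and streptavidin donor beads (final 10 ug/mL) reports binding of 50 nM L3MBTL1 to 75 nM biotin-H3 K9me1 peptide; complex incubated with compounds 30 min at room temperature; cefsulodin titration as control.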
# Pol iota inh = qHTS for Inhibitors of Polymerase Iota; hit rate 1% among 390,000; AID 588590, 2011; DNA polymerase iota (Homo sapiens), Q9UNA4; Pol iota fluorescent replication assay, 10 min; Potency, µM (highest dose often 115 µM), without a hit: top-dose activity, negative = inhibition, hits mostly inhibitors
#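 Pol iota at 10 nM preincubated 15 min with compounds at room temperature; reaction started with fluorescent substrate, 50 nM final. Fluorescence read kinetically at 0 and 10 min; buffer-only wells as negative control.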
# Starred values were filed as active, the others as inactive; ? = inconclusive; · = no result given; ! = not confirmed by another sample; [ ] = dose if it differs, or a comment. Calls come from the whole dose curve; as a rule, active = well fitted curve in the direction sought with a large enough effect; inconclusive = small, poorly fitted or top-dose-only effect, or another doubt; inactive = no such curve, though single readings can be large; an effect the other way counts as inactive or inconclusive. Potency is the fitted concentration of half-maximal effect.
SMILES,POLH inh,POLB inh,APE1 inh,POLK inh,L3MBTL1 block,Pol iota inh
O=[N+]([O-])c1ccc(N=Nc2c(O)[nH]c3ccc(F)cc23)cc1,?,50µM*,-47%,-2%,·,28%
CC(C)CNC(=O)c1cc(=O)[nH]c2ccc(S(=O)(=O)Nc3ccc(F)cc3)cc12,-8%,-2%,49%,1%,·,10%
CC(C)Sc1nnc(NC(=O)c2ccco2)s1,89µM*,-22%,1%,-17%,·,?
COC(=O)c1ccccc1NC(=O)c1cc2nc(C3CC3)cc(C(F)(F)F)n2n1,79µM*,50µM*,-1%,-22%,7%,?
CC1(C)c2[nH]c3ccccc3c2C[C@H]2C(=O)N(Cc3ccc(F)cc3)C(=O)N21,-17%,·,·,-17%,·,?
CCOC(=O)Cc1csc(SC(C)C(=O)Nc2ccc(NC(C)=O)cc2)n1 (configuration not stated),-19%,89µM*,5%,0%,·,2%
Cc1ccc(OC(=O)c2ccc3c(=O)n4c(nc3c2)CCC4)cc1,?,·,14%,-4%,-6%,19%
N=C1S/C(=C\c2ccco2)C(=O)N1c1ccc2c(c1)OCO2,35µM*,20µM*,?,?,?,325%
CC(Sc1nnnn1C)C(=O)Nc1cc(S(=O)(=O)N2CCCCC2)ccc1Cl (configuration not stated),-22%,·,7%,-15%,2%,11%
c1ccc(-c2cc(-c3ccccc3)c3c(n2)-c2ccccc2OC3)cc1,-15%,32%,·,-1%,·,-4%
COc1ccc(C(=O)N2CCCC(N3CCN(c4ccccc4F)CC3)C2)c(OC)n1 (configuration not stated),-8%,0%,-5%,-3%,·,14%
COc1cc(/C=C/C(=O)c2c(O)ccc3c(C)cc(=O)oc23)ccc1O,?,21%,0%,-6%,·,13µM*
S=C(Nc1ccc(N2CCOCC2)cc1)Nc1ccc2nc(-c3ccco3)c(-c3ccco3)nc2c1,?,2%,?,?,·,2µM*
CCCSc1cc(NCCOC(=O)CCC)c([N+](=O)[O-])c2nonc12,-15%,-12%,5%,-12%,-15%,-2%
Oc1ccc2c(c1)OCC1(O)Cc3cc(O)c(O)cc3C21 (configuration not stated),18µM*,·,-1%,32µM*!,·,41%
O=[N+]([O-])c1ccc(O)c(/C=N/Nc2ccccn2)c1,-7%,-12%,0%,-19%,13µM*,6%
Cc1cc(Nc2ccccc2)c2c([N+](=O)[O-])ccc(C)c2n1,-14%,0%,6%,-7%,16µM*,50%
COc1cccc(NC(=O)CN(C)C(=O)c2cc3c(s2)CCC(C)C3)c1 (configuration not stated),-1%,·,0%,-3%,1%,13%
O=c1c2c([nH]c3ccccc13)C(=C1CCCC1)CC2,20µM*,32µM*,?,40µM*,?,?
C#CCOCCOCCOCCNc1nc(N2CCN(C(=O)CCCCCCCCCCNC(=O)[C@H](CCCCN)n3cc(C[C@@H](C)CC)nn3)CC2)nc(N2CCN(C(=O)CCCCCCCCCCNC(=O)[C@H](CCCCN)n3cc(C[C@@H](C)CC)nn3)CC2)n1,79µM*,·,·,-3%,·,20%
O=C(N/N=C/c1ccc([N+](=O)[O-])o1)c1cc(-c2ccc(-c3ccccc3)cc2)nc2ccccc12,-31%,20µM*,-1%,-31%,?,?
N#C/C(=C\c1ccc(-c2cccc([N+](=O)[O-])c2)o1)c1nnc(N2CCOCC2)n1-c1ccccc1,·,16%,?,·,5%,·
Cc1ccc2onc(CC(=O)N3CCN(c4ccccc4)CC3)c2c1,-13%,10%,·,-14%,·,-3%
CCOC(=O)C1=C(O)/C(=C\c2ccc(CNS(=O)(=O)c3ccc(Br)cc3)o2)N=C1C,22µM*,-24%,-9%,50µM*,-9%,16µM*
Cc1ccc2nc(NC(=O)CSc3nccn3-c3ccc(Cl)cc3)sc2c1,-16%,25µM*,·,-3%[60.1 µM],·,?
SMILES,POLH inh,POLB inh,APE1 inh,POLK inh,L3MBTL1 block,Pol iota inh
CC1CCN(C(=O)CSc2nc3ncccc3[nH]2)CC1,5%,0%,-6%,-8%,·,13%
CCN(CC)c1ccc(C(=O)NCc2ccc3c(c2)CCN3C(=O)c2ccc(F)cc2)cc1,79µM*,3%,·,-12%[60.1 µM],·,20%
Cc1cccc(C(=O)O/N=C(\N)c2ccccn2)c1,-23%,28%,-9%,-17%,·,47%
CC(=C\c1ccccc1)/C=C1/SC(=O)N(CCCC(=O)Nc2ccc(C(=O)O)cc2)C1=O,-3%,24%,-8%,-7%,0%,12%
CCN(CC)CCCC(C)Nc1cc(/C=C/c2ccccc2Cl)nc2cc(Cl)ccc12 (configuration not stated),·,·,·,2%[19.4 µM],·,71µM*
O=C(O)Cc1sc(Nc2cccc3ccccc23)nc1-c1ccc(Cl)cc1,79µM*,?,-19%,-13%,·,178%
CC(C)n1c(=O)c2c(O)cc(=O)oc2c2ccccc21,-29%,18µM*,12%,?,-13%,?
COc1cccc(CNC(=O)Cc2ccc(NC(=O)C3=C(C)OCCS3)cc2)c1,?,22µM*,18%,?,·,?
COC1=CC(=O)C(C2CC(=O)c3c(O)cc(O)cc3O2)=CC1=O (configuration not stated),?,·,·,32µM*,·,?
Cc1c(NC(=O)Cc2cccs2)cccc1[N+](=O)[O-],?,35µM*,-8%,-13%,-24%,24%
CS(=O)(=O)c1ccc2nc(NC(=O)c3ccc(Cl)cc3)sc2c1,-21%,36%,5%,5%,3%,?
CC1=NN(c2ccccc2)C(=O)C1=Cc1ccccc1,-2%,·,·,·,·,·
CCOc1ccccc1Nc1nc(-c2cccc(Cl)c2)c2c(n1)-c1ccccc1OC2,-13%,40µM*,·,89µM*,·,-18%
O=C(c1ccc2c(c1)OCCO2)N1CCN(c2nc(-c3cccs3)nc3ccccc23)CC1,·,·,·,-9%,·,-11%
CCCCn1c(N)c(N(CCOC)C(=O)c2cc(-c3ccc(OC)c(OC)c3)nc3ccccc23)c(=O)[nH]c1=O,-11%,·,-9%,-16%,2%,27%
CCOC(=O)c1ccc(S(=O)(=O)N2CCC(C(=O)Nc3nnc(C)o3)CC2)cc1,1%,·,-1%,-23%,-11%,34%
CCOC(=O)c1cc2c(=O)n3cccc(C)c3nc2n(C)c1=N,·,79µM*,8%,·,-1%,·
CC1=C(C(=O)Nc2ccc(CC(=O)NCc3ccccc3C)cc2)SCCO1,-15%,5%,7%,-2%,·,20%
COc1ccc(-c2c(C)oc3cc(O)cc(O)c3c2=O)cc1OC,-12%,6%,-1%,0%,5%,-2%
Cc1ccc(NC(=O)CSc2nc3[nH]c(=O)cc(O)c3s2)c(Br)c1,-18%,·,8%,-19%,-7%,-16%
